ZTA counter = counter-screen for EBNA-1 inhibitors: inhibitors of Epstein-Barr virus ZTA; AID 2234; ZTA-DNA binding, fluorescence polarization; inhibition, % at 11 µM; P03206; 320,000 compounds, 0.15% hits; in the data active = inhibition above about 33%
PG9 binder = PG9 antibody binding by small molecule. TR-FRET gp120-PG9 antibody binding. inhibition, % at 6.7 µM. 360,000 compounds, 0.43% hits. AID 624416; in the data active = inhibition above about 8.5%
Rev-erbA mod = modulators of human Rev-erb alpha DNA binding | Rev-erbα–FITC-DNA binding, fluorescence polarization, 90 min | activity, % at 10 µM | AID 1259318 | 370,000 compounds, 0.79% hits;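 active = activity above about 14%, limit read from the data; passing the limit was not always enough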;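 also: 0% = DMSO wells with 35 nM protein and 100% = DMSO wells with 750 nM protein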
aDG glyco act = increases alpha dystroglycan glycosylation. Pro5-aDG cells, alpha-DG glycosylation AlphaScreen (IIH6); 0% Pro5, 100% B10-LARGE cell signal. activation, % at 10 µM. 360,000 compounds, 0.22% hits;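 active = activation of at least 8% versus controls, or a plate z-score of at least 8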;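 also: Pro5 are CHO cells carrying HIG-tagged alpha-DG that lacks glycosylation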
p47phox inh = p47phox (human) inhibition | 220,000 compounds, 0.53% hits | P14598 | p47phox/p22phox peptide binding, fluorescence polarization, 2 h | AID 1274 | inhibition, % at 24.7 µM;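 active = inhibition above about 30%, limit read from the data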;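 also: 0% = p47phox with labelled peptide and 100% = labelled peptide alone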
Target sequence (P14598 whole entry, looked up): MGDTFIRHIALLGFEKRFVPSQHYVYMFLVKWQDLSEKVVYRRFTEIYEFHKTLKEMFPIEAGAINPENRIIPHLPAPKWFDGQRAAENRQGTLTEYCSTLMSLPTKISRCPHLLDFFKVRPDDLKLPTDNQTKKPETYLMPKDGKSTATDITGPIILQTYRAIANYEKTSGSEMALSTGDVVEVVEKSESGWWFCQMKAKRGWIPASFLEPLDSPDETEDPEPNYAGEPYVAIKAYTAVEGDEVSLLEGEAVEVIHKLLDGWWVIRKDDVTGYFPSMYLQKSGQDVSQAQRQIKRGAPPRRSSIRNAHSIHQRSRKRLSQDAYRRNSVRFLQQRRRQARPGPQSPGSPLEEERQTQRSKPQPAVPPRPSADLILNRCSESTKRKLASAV
EBNA-1 inh = blocks EBNA-1 binding to DNA. inhibition, % at 14.8 µM. AID 1950. EBNA-1 DNA binding, fluorescence polarization. 300,000 compounds, 0.34% hits; in the data active = inhibition above about 28%
PG9 bind confirm = confirmation of small molecules binding HIV-1 gp120 antibody PG9. inhibition, % at 6.7 µM. 1,500 compounds, 90% hits. shares compounds with PG9 binder. TR-FRET PG9 antibody binding, biochemical; in the data active = inhibition above about 9%
PGV04 counter = PGV04 control antibody binding, counter-screen; 1,500 compounds, 95% hits; AID 651604; TR-FRET PGV04 antibody-gp120 binding, biochemical; inhibition, % at 6.7 µM; shares compounds with PG9 binder; in the data active = inhibition above about 9.5%
PG9 binder DR = PG9 antibody binding, dose response | TR-FRET PG9 antibody-gp120 binding inhibition | 95 tested, under 10 active | AID 651848 | IC50, µM | shares compounds with PG9 binder; in the data active = IC50 below about 10 µM
PGV04 DR counter = counter-screen for PG9 binders: binding to control antibody PGV04. shares compounds with PG9 binder. TR-FRET binding to control antibody PGV04. IC50, µM. 95 compounds, 20% hits. AID 651937
PG126 binding DR = binds control antibody PG126 in PG9 counter-screen. 95 compounds, 20% hits. shares compounds with PG9 binder. IC50, µM. TR-FRET binding to antibody PG126, counterscreen
An asterisk follows results filed as active. A selection: hits, their analogues and other compounds. The true share with any hit is near 1.9%. Rule as the data show it, unless noted: active = IC50 below about 9 µM; inactive = the rest.

For O=c1c2ccccc2sn1-c1cccc(Cl)c1 the results were PG9 binder 2, Rev-erbA mod 3 and aDG glyco act 0.
Cc1ccc(-n2c(=S)[nH]c3c(oc4ccccc43)c2=O)cc1C was read as ZTA counter 9, PG9 binder 20*, Rev-erbA mod -7, aDG glyco act 0, p47phox inh 2, EBNA-1 inh 9, PG9 bind confirm 11* and PGV04 counter 17*.
Screening O=C(Cc1ccccc1)NC1CCCc2c1cnn2-c1ccc(F)cc1F (stereo not given) returned Rev-erbA mod 3.
`COc1cccc(-n2c(=O)[nH]cc(C(=O)Nc3ccc4c(c3)OCCO4)c2=O)c1` gave ZTA counter 1, PG9 binder 29*, Rev-erbA mod 3, aDG glyco act 0, p47phox inh -1, EBNA-1 inh 10, PG9 bind confirm 7 and PGV04 counter 9.
COC(=O)[C@]12C[C@H](CC(=O)NCc3cccc(C(F)(F)F)c3)C(=O)N(Cc3cccc4ccccc34)C1=C[C@H](COCc1ccccc1)O[C@@H]2C was read as Rev-erbA mod -3.
For COC(=O)[C@]12C[C@H](CC(=O)NCCCN3CCCC3=O)C(=O)N(CCC3=CCCCC3)C1=C[C@H](C(C)C)O[C@@H]2C1CC1 the results were Rev-erbA mod 1.
`CC1CCN(CCCn2c(=S)[nH]c3c(sc4ccccc43)c2=O)CC1` gave ZTA counter -2, PG9 binder 15*, Rev-erbA mod -4, aDG glyco act 0, p47phox inh -7, EBNA-1 inh -9, PG9 bind confirm 9.7*, PGV04 counter 9.4*, PG9 binder DR inactive, PGV04 DR counter inactive and PG126 binding DR inactive.
`COC(=O)c1cc2oc3ccccc3c2n1CC(=O)N1CCCc2ccccc21` gave ZTA counter 1, PG9 binder 12*, Rev-erbA mod 9, aDG glyco act 0, p47phox inh -38, EBNA-1 inh -4, PG9 bind confirm 12* and PGV04 counter 20*.
`CC(=O)c1ccc(OCCCC(=O)Nc2nnc(C3CC3)s2)cc1` gave PG9 binder 8.7*, Rev-erbA mod -1, aDG glyco act 0, PG9 bind confirm 18* and PGV04 counter 25*.
Screening O=C1c2[nH]nc(-c3ccccc3O)c2C(c2cccc(Cl)c2)N1CC1CCCO1 (stereo not given) returned ZTA counter 4, PG9 binder 8.6*, Rev-erbA mod 0, aDG glyco act 0, p47phox inh -20, EBNA-1 inh 9, PG9 bind confirm 25*, PGV04 counter 19*, PG9 binder DR >67, PGV04 DR counter >67 and PG126 binding DR >67.
C[C@@H]1CCC[C@]2(O[C@H](CCO)C[C@H](O)[C@H]2O)O1 was read as ZTA counter 10, PG9 binder 13*, Rev-erbA mod -4, aDG glyco act 0, p47phox inh 2, EBNA-1 inh 16, PG9 bind confirm -3 and PGV04 counter -2.
For CC(=O)c1ccc(NC(=O)C2CC(c3ccc(F)cc3)=NO2)cc1 (stereo not given) the results were ZTA counter 26, PG9 binder -3, Rev-erbA mod 7, aDG glyco act 0, p47phox inh 6 and EBNA-1 inh -1.
CC(=O)Nc1ccc(Nc2nc(-c3ccccc3)nc3ccccc23)cc1 was read as ZTA counter 9, PG9 binder -3, Rev-erbA mod 5, aDG glyco act 0, p47phox inh -35 and EBNA-1 inh 5.
Screening O=C(COc1ncnc2cc([N+](=O)[O-])ccc12)N(CCc1ccccc1)Cc1ccccc1 returned ZTA counter 4, PG9 binder 16*, Rev-erbA mod 1, aDG glyco act 0, p47phox inh -40, EBNA-1 inh 4, PG9 bind confirm 26* and PGV04 counter 41*.
Screening COC(=O)c1cc2c(-c3ccccc3)c(C)c3ccccn3c-2c1C(=O)OC returned ZTA counter -7, PG9 binder 26*, Rev-erbA mod 3, aDG glyco act 0, p47phox inh 25, EBNA-1 inh 9, PG9 bind confirm 35* and PGV04 counter 53*.
CCOc1ccc(/C(O)=C2/C(=O)C(=O)N(c3ccccn3)C2c2ccc(F)cc2)c(C)c1 (stereo not given) was read as ZTA counter 3, PG9 binder 10*, Rev-erbA mod 3, aDG glyco act 0, EBNA-1 inh 3, PG9 bind confirm 18* and PGV04 counter 24*.
For CCN(CCNC(=O)[C@H]1C=C(OC)C(=O)C[C@H](c2ccccc2)[C@H]1C)C(C)=O the results were Rev-erbA mod -1.
Screening COc1cccc(C2C(C(=O)c3cc4ccccc4o3)=C(O)C(=O)N2c2cc(C)on2)c1 (stereo not given) returned ZTA counter -1, PG9 binder 20*, Rev-erbA mod -8, aDG glyco act 0, EBNA-1 inh 7, PG9 bind confirm 17* and PGV04 counter 25*.
For COc1ccc(S(=O)(=O)N2CCCCC2)cc1NC(=O)c1cccc(S(=O)(=O)N2CCOCC2)c1 the results were PG9 binder -1, Rev-erbA mod 0 and aDG glyco act 0.
For Cn1c(=O)c2c(nc(NCc3ccccc3)n2C)n(C)c1=O the results were ZTA counter 22, PG9 binder -2, Rev-erbA mod -6, aDG glyco act 0, p47phox inh -20 and EBNA-1 inh 11.
`O=C(CSc1nc2ccccc2c(=O)n1Cc1ccco1)NCc1ccccc1` gave ZTA counter 6, PG9 binder -1, Rev-erbA mod 3, aDG glyco act 0 and EBNA-1 inh 12.
For COc1ccc2c(C)cc(=S)[nH]c2c1 the results were PG9 binder 19*, Rev-erbA mod -3, aDG glyco act 0, p47phox inh 0, PG9 bind confirm 8.6* and PGV04 counter 9.5*.
For CC(=O)c1cccc(NC(=O)c2cccc(N3C(=O)c4ccccc4C3=O)c2)c1 the results were ZTA counter 2, PG9 binder 22*, Rev-erbA mod -10, aDG glyco act 0, EBNA-1 inh 1, PG9 bind confirm 25*, PGV04 counter 22*, PG9 binder DR inactive, PGV04 DR counter inactive and PG126 binding DR inactive.
For Cc1c(NC(=O)C2CCCN(S(=O)(=O)c3ccc(Br)s3)C2)c(=O)n(-c2ccccc2)n1C (stereo not given) the results were Rev-erbA mod 0.

Bioassay records deposited in PubChem by several laboratories.
